Assay results as given in PubChem BioAssay (NCI).
Compounds without any hit were thinned out: in the full panel of roughly 83,000, 20% have a hit.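 The test compound was applied at a single concentration to cells in 96-well plates for 48 hours, and percent growth was recorded.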 A number with no mark means an inactive call. Activity calls are given as the source filed them. The calls were made as follows: active = growth percent below 10; inactive = the rest.

The compounds below were run on HL-60(TB) leukemia (assay: NCI-60 one-dose screen, 48 h (100 = growth as untreated, 0 = no growth, -100 = all killed)). Conditions: 10 µM unless noted.

SMILES | growth
O=C(CSc1nnc(-c2ccc(NC(=O)c3cccnc3)cc2)o1)Nc1cccc(Br)c1 | 96.1%
O=C1CCCc2nc3sc4c(=O)n(-c5ccccc5Cl)nnc4c3cc21 | 109%
O=C(Nc1cccc(C2=NCCN2)c1)c1cccc(C(=O)Nc2cccc(C3=NCCN3)c2)c1 | 98.7%
CC(=O)O[C@H]1CC[C@]2(C)[C@H]3CC=C4[C@@H]5[C@H](C)[C@@H](C)CC[C@]5(C(=O)NCCNCCNCCN)CC[C@@]4(C)[C@]3(C)CC[C@H]2C1(C)C | 81.6%
O=[N+]([O-])c1ccc(N=Nc2c(Cl)cc(O)cc2Cl)cc1 | -31.9% (active)
